# Data reported in PubChem BioAssay (EPA / NIEHS).
# Records with an inconclusive call do not appear. Active and inactive are the calls of the source. The calls were made as follows, unless noted: active = hit-call score of the fitted dose curve at least 0.9, where 1 is the maximum; inconclusive = response in the unintended direction; inactive = score below 0.9.
# Key:
# [1] = read-out: organic anion transporter (SLCO1B1), SLCO1B1 (gene 10599); assay: CLD_SLCO1B1_6hr: CellzDirect (CLD) Gene Expression Assay for organic anion transporter (SLCO1B1) at 6 hours (AID 2283668);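 also: active means mRNA induction above DMSO baseline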
# In short: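 SLCO1B1 mRNA induction measured 6 h after dosing by quantitative nuclease protection with chemiluminescent read-out, in human primary hepatocyte cultures given chemicals at several concentrations (vehicle 0.2% DMSO). Increase over DMSO baseline fitted; morphology-based cytotoxicity annotated yes/no.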
# [2] = CLD_ACTIN_24hr: CellzDirect (CLD) Gene Expression Assay for Baseline Control (Actin) at 24 hours (AID 2283670)
# In short: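 This 24 h qNPA (S1 nuclease protection, chemiluminescence) actin transcript readout in cultured human liver primary cells serves as baseline control. Signal is fitted upward relative to 0.2% DMSO; chemicals tested at multiple concentrations across two donor preparations.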
# [3] = read-out: glucuronosyltransferase (UGT1A1), UGT1A1 (gene 54658); assay: CLD_UGT1A1_6hr: CellzDirect (CLD) Gene Expression Assay for glucuronosyltransferase (UGT1A1) at 6 hours (AID 2283672)
# In short: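 UGT1A1 mRNA induction, read by quantitative nuclease protection assay, 6 h after dosing primary human hepatocytes (two donors, 0.2% DMSO vehicle). Gain of signal fitted relative to vehicle.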
# [4] = read-out: ABC Transporter (ABCB11), ABCB11 (gene 8647); assay: CLD_ABCB11_24hr: CellzDirect (CLD) Gene Expression Assay for ABC Transporter (ABCB11) at 24 hours (AID 2283674; active = hit-call score of the fitted dose curve at least 0.9, where 1 is the maximum; inactive = score below 0.9)
# Experimental: CLD_24hr is a cell-based, multiplexed-readout assay that uses hepatocyte, a human liver primary cell, with measurements taken at 24 hours after chemical dosing in a 96-well plate.CLD_ABCB11_24hr is one of 16 assay component(s) measured or calculated from the CLD_24hr assay. It is designed to make measurements of mRNA induction, a form of inducible reporter, as detected with chemiluminescence signals by Quantitative Nuclease Protection Assay (qNPA) technology.Data from the assay component CLD_ABCB11_24hr was analyzed at the endpoint, CLD_ABCB11_24hr, in the positive analysis fitting direction relative to DMSO as the negative control and baseline of activity. […] Furthermore, this assay endpoint can be referred to as a primary readout. […]
# Human hepatocyte cultures were treated daily for two consecutive days with fresh dosing solutions containing appropriate concentrations of the 320 ToxCast chemicals (chemical identities were blinded to CellzDirect and other ToxCast collaborators), vehicle control (0.2% DMSO), and positive control inducers as summarized in Table 1. […] Cultures for each treatment group (i.e., media, vehicle [0.2% DMSO], positive control inducers [multiple concentrations], and the ToxCast chemicals [multiple concentrations]) were observed and cell morphology was assessed relative to vehicle control cultures at each harvest time point (0, 6, 24, or 48 h). […]
# [5] = read-out: Cytochrome P450 (CYP24A1_1), CYP24A1 (gene 1591); assay: LTEA_HepaRG_CYP24A1_1: Life Technologies and Expression Analysis (LTEA) Assay for Cytochrome P450 (CYP24A1_1) using HepaRG (AID 2283671; active = hit-call score of the fitted dose curve at least 0.9, where 1 is the maximum; inactive = score below 0.9); conditions: mRNA level, 48 h; actives raise or lower the signal
# In short: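 Differentiated human HepaRG cells were exposed in duplicate for 48 h in serum-free induction medium to eight concentrations (top 100 uM, half-log steps, 0.5% DMSO). CYP24A1 mRNA was quantified by TaqMan qRT-PCR, normalized to ACTB, GAPDH and POLR2A, and fitted bidirectionally versus DMSO.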
smiles,measurement,setting,value
CCC(C)(CC)c1cc(NC(=O)c2c(OC)cccc2OC)on1,outcome,[1],inactive
Cc1ccccc1CO[C@@H]1C[C@@]2(C(C)C)CC[C@]1(C)O2,outcome,[1],inactive
CN(C)c1nc(=O)n(C2CCCCC2)c(=O)n1C,outcome,[2],inactive
CCSC(=O)N(CC)C1CCCCC1,outcome,[1],inactive
same,outcome,[2],inactive
same,outcome,[3],inactive
same,outcome,[4],inactive
Clc1ccc(Cl)cc1,outcome,[5],inactive
CC1=C2C[C@H]3[C@@H](CC=C4C[C@@H](O)CC[C@@]43C)[C@@H]2CC[C@]12O[C@@H]1C[C@H](C)CN[C@H]1[C@H]2C,outcome,[5],inactive
